# From PubChem BioAssay AID1566 (Sanford-Burnham Center for Chemical Genomics, 2009)
# Values joined by “and” are separate entries in the source; they are usually repeats but may differ in a detail not shown here. Equal entries are not always repeated. About 1,800 (0.62%) of roughly 290,000 compounds were called active. No stated cut-off is given here; in the data, active means inhibition above about 50%; inactive means the rest. Many of the other results were omitted from the sample, so actives are more common in it than they were.
# Assay: NOD2 signaling inhibitors, cell-based, luminescence, uHTS, HEK293 (AID 1566)
# Settings: HEK293 NOD2/NF-kB luciferase reporter, at 4 µM, hits give high values
row,Compound,inhibition
1,O=C1c2cc(F)ccc2-n2c1nc1ccccc1c2=O,63.4% (active)
2,COC(=O)c1ccc2nc(NC(=O)CSCC(=O)OCC(=O)c3ccccc3)sc2c1,-10.5% (inactive)
3,CCOC(=O)Cc1c(C)nc(-c2ccccc2)[nH]c1=O,-6.7% (inactive)
4,CCn1c(SCC(=O)N2CCc3ccccc3C2)nc2sc(C)c(C)c2c1=O,17.7% (inactive)
5,Cc1nnsc1C(=O)NC1CCCc2c1cnn2-c1cc(F)cc(F)c1 (stereo not given),21.9% (inactive)
6,CCn1c(CNc2ccc(Cl)cc2)nnc1SCC(=O)OC1CCCCC1,4.4% (inactive)
7,O=C(CN1CCCCCCC1)N/N=C/c1ccc([N+](=O)[O-])o1,67.4% (active)
8,CCc1nc2ccccc2n1CC(O)COCC1CC=CCC1 (stereo not given),-7.7% (inactive)
9,COc1cc(NC(=O)COc2ccc(Cl)cc2)ccc1-c1cc2ccccc2oc1=O,16.1% (inactive)
10,Cn1c(=O)c(C(=O)Nc2cnccn2)c(O)c2ccccc21,-39.4% (inactive)
11,CCOc1ccc(N=C2NC(=O)S/C2=C\c2ccc(Cl)cc2)cc1,-11% (inactive)
12,O=C(/C=C/c1cn(-c2ccccc2)nc1-c1cccnc1)c1ccco1,-74.6% (inactive)
13,COc1ccc(Cn2c(C3CC3)nc3ccc(NC(=O)c4ccco4)cc3c2=O)cc1,-43.8% (inactive)
14,CC(C)Cc1nc(N2CCN(C(=O)c3ccco3)CC2)c(C#N)c2c1CCCC2,23.8% (inactive)
15,Cc1c(OCC(=O)NC(Cc2ccc(Cl)cc2)C(=O)O)ccc2c3c(c(=O)oc12)CCCC3 (stereo not given),7.1% (inactive)
16,CC(=O)c1cc(CC=C(C)C)c(O)cc1O,30.8% (inactive)
17,C(=N\N(c1ccccc1)c1ccccc1)/c1ccc(N2CCOCC2)s1,11.6% (inactive)
18,O=c1c2ccccc2cnn1CCOc1ccccc1,60.4% (active)
19,CCN(CC)c1ccc(/C=N/Nc2nc3ccccc3[nH]2)c(O)c1,-63.5% (inactive)
20,O=C(CSc1nc2ccccc2[nH]1)NCc1ccccc1,-35% (inactive)
21,COc1ccc(NC(=O)c2c(NC(=O)CNCc3ccco3)sc3c2CCC3)cc1,6.3% (inactive)
22,COc1cc(C(=O)N[C@H](C(=O)NC(C)C23CC4CC(CC(C4)C2)C3)C(C)C)cc(OC)c1OC (stereo not given in full),4% (inactive)
23,O=c1c2ccccc2cnn1CCOc1cccc(Br)c1,-63.9% (inactive)
24,Cc1cccc(Oc2ccc(NC(=O)c3ccccc3C(=O)O)cc2)c1C,8.6% (inactive)

row,Compound,inhibition
1,CCn1c(=O)cc(OCC(=O)N2CCc3ccccc32)c2ccccc21,17.9% (inactive)
2,N#C/C(=C(/O)COC(=O)c1ccccc1O)c1nc2ccccc2s1,52.7% (active)
3,CC(C)(C)C(=O)Nc1cc2nn(-c3ccccc3)nc2cc1Cl,76.2% (active)
4,c1ccc2nc(-c3ccc(N4CCOCC4)cc3)ccc2c1,-59.7% (inactive)
5,O=C(O)CSc1cc(NS(=O)(=O)c2ccc(Br)cc2)c2ccccc2c1O,57.2% (active)
6,CC1(C)Cc2c(ccc3ccccc23)C2=C(C(=O)N3CCCC3)C(=O)C(=O)N21,52.7% (active)
7,CCOC(=O)C1CCN(C(=O)CS(=O)(=O)Cc2nc(-c3ccccc3Cl)oc2C)CC1,17.3% (inactive)
8,COc1ccc(CCNc2oc(COc3ccccc3)nc2C#N)cc1,-27.2% (inactive)
9,Cc1ccc(Cn2c(=O)c3ccccc3n3c(SCC(=O)N4CCCCC4C)nnc23)cc1 (stereo not given),8.3% (inactive)
10,CC1=NN(C(=O)Cn2ccc([N+](=O)[O-])n2)C(O)(C(F)(F)F)C1 (stereo not given),12.1% (inactive)
11,Cc1cc(C(F)(F)F)nc(CCNCc2c(C(=O)N3CCCC3)nc3ccccn23)n1,12.8% (inactive)
12,Cc1cc(OCC(=O)Nc2ccncc2)ccc1Cl,39.6% (inactive)
13,COC(=O)Cc1[nH]n(-c2nc3ccccc3s2)c(=O)c1C(C)=O,-18.8% (inactive)
14,O=C(CNc1ccc2ccccc2c1)N/N=C/c1ccc([N+](=O)[O-])o1,-4.1% (inactive)
15,NC(=O)c1cc([N+](=O)[O-])ccc1NCCN1C(=O)c2ccc(C(=O)O)cc2C1=O,17.5% (inactive)
16,COc1cc(NC(=O)c2ccccc2)c(OC)cc1Cl,-0.5% (inactive)
17,COc1ccc(NC(=O)c2ccc3c(c2)C(=O)N(Cc2cccnc2)C3=O)c(OC)c1,-3.5% (inactive)
18,COc1cccc(CN2C(=O)C(C)N(C(=O)c3c(F)cccc3F)c3ccccc32)c1 (stereo not given),45.6% (inactive)
19,Cc1c(CC(=O)N[C@@H](CCCNC(N)=O)C(=O)O)c(=O)oc2cc3oc4c(c3cc12)CCCC4,14.7% (inactive)
20,CCCCCc1ccc(-c2ccc(/C=C/C(=O)O)cc2)nc1,-82.7% (inactive)
21,Cc1[nH]n(-c2cccc(Cl)c2)c(=O)c1-c1ccccc1,17.3% (inactive)
22,CCCn1c(=O)c(Cc2ccccc2)c(O)c2ccccc21,6.4% (inactive)
23,c1ccc2c(-c3c[nH]c4ccccc34)c3ccccc3nc2c1,0% (inactive)
24,COc1ccc(OC)c(S(=O)(=O)Nc2ccc(OCC(=O)O)cc2)c1,3.3% (inactive)

row,Compound,inhibition
1,COc1cc(SC)ccc1C(=O)Nc1nc(C)cc(C)n1,10.5% (inactive)
2,O=C(CCS(=O)(=O)c1ccccc1)N1CCN(c2cccc(C(F)(F)F)c2)CC1,11.5% (inactive)
3,COc1cc2c(cc1OC)C(COc1ccc([N+](=O)[O-])cc1)N(C(C)=O)CC2 (stereo not given),60.6% (active)
4,COc1ccccc1COc1ccc2c(C)c(CC(=O)O)c(=O)oc2c1C,10.3% (inactive)
5,COc1ccc(S(=O)(=O)N(C)c2ccc(C(=O)N3CCN(c4ccccc4)CC3)cc2)cc1OC,7.6% (inactive)
6,COc1ccc(-c2noc(CN3CCOCC3)n2)cc1OC,-8.7% (inactive)
7,Cc1ccc(S(=O)(=O)NCc2ccc(C(=O)N3CCN(c4ccccc4)CC3)cc2)cc1,12.6% (inactive)
8,O=c1cc(O)nc(SCc2ccccc2)n1-c1ccccc1,13.3% (inactive) and 9.4% (inactive)
9,CC1(C)CC(NC(=O)c2cccc3ccccc23)CC(C)(C)N1,-1.7% (inactive)
10,COc1ccc(-c2nsc3c(N4CCCC4)ncnc23)cc1,-61.9% (inactive)
11,COc1ccccc1OCc1nnc(SCC(=O)c2cc(Cl)ccc2OC)o1,57.5% (active)
12,COc1ccc(F)cc1CN1CCN(c2ncnc3scc(-c4ccccc4)c23)CC1,19.8% (inactive)
13,Cc1onc(-c2ccccc2Cl)c1C(=O)N1CCCCC1C(=O)O (stereo not given),8% (inactive)
14,COc1ccccc1CCNC(=O)Nc1cccc([N+](=O)[O-])c1,13.6% (inactive)
15,CCN(CC)S(=O)(=O)c1ccc2nnn(O)c2c1,-3.6% (inactive)
16,CCOc1ccc(N(CC(=O)N2CCN(c3ccccc3OC)CC2)S(=O)(=O)c2ccc(F)cc2)cc1,-13% (inactive)
17,Cc1ccc(OCC(=O)NCCCNC(=O)c2ccc(C)nc2)cc1,7.3% (inactive)
18,O=C(NC1=NCCS1)C1COc2ccccc2O1 (stereo not given),63.1% (active)
19,CCOc1ccc(CN(C)CC(=O)Nc2cc(OC)c([N+](=O)[O-])cc2C)cc1,-8% (inactive)
20,CN=c1scc(-c2cccs2)n1/N=C/c1ccc(O)c(O)c1O,-25.9% (inactive)
21,CCc1ccc(OCC(=O)NC(=S)Nc2ccc(C(C)=O)cc2)c(Br)c1,41.8% (inactive)
22,CNC(=O)NNC(=O)c1csc(-c2ccc(C(F)(F)F)cc2Cl)n1,14.2% (inactive)
23,COc1ccc(CN(Cc2nc3ccccc3c(=O)[nH]2)C(=O)c2ccco2)cc1,6.4% (inactive)
24,CN1C(=O)/C(=C/c2ccccc2F)Sc2ccc(C(=O)N3CCCC3)cc21,37.3% (inactive)

row,Compound,inhibition
1,CC(NC(=O)C1CCCO1)c1ccccc1 (stereo not given),3.6% (inactive)
2,O=C1Nc2ccccc2S/C1=C\C(=O)N1CCCC1,-4% (inactive)
3,Fc1ccc2[nH]c3c(NCc4ccccc4)ncnc3c2c1,62.7% (active)
4,CCOC(=O)Cc1nnc2c(Nc3ccc(C)cc3)nc3nonc3n12,-2.9% (inactive)
5,Cc1ccc(C)c(S(=O)(=O)NCc2ccncc2)c1,22.5% (inactive)
6,COc1ccc(C2C(C(=O)c3ccco3)=C(O)C(=O)N2CCCn2ccnc2)c(OC)c1 (stereo not given),-6.9% (inactive)
7,CCc1noc(C)c1C(=O)OCC(=O)NC(=O)c1ccccc1,2.8% (inactive)
8,O=c1c(Cl)c(N2CCOCC2)cnn1-c1nc2ccccc2[nH]1,-110% (inactive)
9,Cc1cccc(C(=O)NC(=S)Nc2ccc3[nH]c(=O)[nH]c3c2)c1,-10.1% (inactive)
10,CC(=O)N/C(N)=N/c1nc2cc(C)ccc2o1,-93.3% (inactive)
11,Cc1csc2c(NC3CCN(Cc4ccccc4)CC3)ncnc12,34.1% (inactive)
12,Cc1cc(C=C2C(=O)CCCC2=O)c(C)n1-c1ccccc1,1.8% (inactive)
13,CC(=O)Nc1c(-c2ccc(F)cc2)nc2ccccn12,-10.8% (inactive)
14,CC(CCc1ccccc1)NC(=O)C(=O)c1c[nH]c2ccccc12 (stereo not given),6.1% (inactive)
15,CCOc1ccc(NC(=O)Nc2ccon2)cc1,-25.3% (inactive)
16,O=C(Nc1ccc(C(=O)N2CCOCC2)cc1)c1cccc(Br)c1,8% (inactive)
17,Cc1cc(C(=O)CN2C(=O)c3ccccc3C2=O)c(C)n1Cc1cccs1,19% (inactive)
18,Cc1ccc(-c2nc(-c3ccccn3)no2)cc1Cl,47.8% (inactive)
19,CCOc1ccc2[nH]c(=O)c(CN(CC3CCCN3CC)C(=O)NCc3ccccc3)cc2c1 (stereo not given),13.6% (inactive)
20,O=C(NCCc1ccc(Cl)cc1)C1CCCN1C(=O)Nc1ccccc1 (stereo not given),13.4% (inactive)
21,COc1ccc(NS(=O)(=O)c2ccc3c(c2)OCCO3)cc1OC,52.2% (active)
22,CC1(C)CC(=O)C=C(NCc2cccs2)C1,1.3% (inactive)
23,O=C(Nc1ccncc1)Nc1cccc(C(F)(F)F)c1,18% (inactive)
